Measurements taken from the supplement of paper PMC10338343.
± gives the standard deviation. The full ranking holds about 8,200 sequences; the median of “pre-steady-state target cleavage rate” is about 0.024, and the highest 2% start at about 1.3. The full list was thinned out, with the highest values kept by preference.

Tested on: MIWI (PIWIL1) piRISC loaded with L1MC piRNA (30 nt)
Experiment: pre-steady-state target cleavage rate (min^-1); MIWI and MILI are mouse PIWI proteins and EfPiwi is from a freshwater sponge; tags in brackets are library labels; higher = faster piRNA-guided slicing of the target
Conditions: guide: L1MC piRNA 5'p-UAACUAAAUACUAUGCAAGCUGUAGGUCCU
How it was run: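 The pre-steady-state cleavage rate was derived from a burst-and-steady-state fit of Cleave-'n-Seq data. For these assays, 1 nM active affinity-purified piRISC loaded with a single synthetic guide was mixed with […] a transcribed, DNA-blocked target RNA library in HEPES–potassium acetate buffer at 33 °C, with or without 500 nM GTSF1 partner protein, for 0–8 or 0–960 min. Sequencing counts of uncleaved targets were normalised to depth and to weakly complementary targets, and k3 was capped at 0.0001 min^-1 after three trials were pooled.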

[1] = auxiliary factor: 500 nM mouse GTSF1
[2] = auxiliary factor: none (no GTSF1)
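Also: 1 nM active piRISC with 0.1 nM target library at 33 °C single turnover.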

Sequence | pre-steady-state target cleavage rate [1] | pre-steady-state target cleavage rate [2]
UGGACCUACAGCUUUCAUAGUAUUUAGUUA | 0.593 ± 0.032 | 0.0286 ± 0.0052
UCCUGCUACAGCUUGCAUAGUAUUUAGUUG [g2:g25:cont:t1G] | 0.229 ± 0.019 | 0.0367 ± 0.0072
UCGACCUACAGCUUGGUUAGUAUUUAGUAA | 0.72 ± 0.061 | 0.00525 ± 0.002
AGGACCUUCAGCUUGCAUUGUAUUUAGUUA | 0.966 ± 0.031 | 0.0424 ± 0.01
AGGACCUACAGCAUGCAUAGUAUUUAGUUA | 1.33 ± 0.06 | 0.073 ± 0.015
AGGACUACAGCUUGCAUAGUAUUUAGUUA | 1.24 ± 0.066 | 0.0945 ± 0.016
UCCUGCGACAGCUUGCAUAGUAUUUAGUUA | 1.19 ± 0.06 | 0.0863 ± 0.017
UCCUCCUACUGCUUGCAUAGUAUAUAGUUA | 0.472 ± 0.026 | 0.0228 ± 0.0045
UCCUGGAUCAGGUAGCAUAGUAUUUAGUUA | 0.0152 ± 0.0033 | 0.00289 ± 0.0022
UCCUCCAACAGCAUGCAUAGUAUUUAGUUA | 1.11 ± 0.051 | 0.0217 ± 0.0039
UCCUGGAUGAGCUAGCAUAGUAUAUAGUUA | 0.194 ± 0.031 | 0.00454 ± 0.0041
AGGACCUACAGCUUGCAUAGUAUAUAGUUA | 0.884 ± 0.066 | 0.0667 ± 0.017
UGGUCCUACUGCUUGCAUAGUAUUUAGUUA | 1.22 ± 0.05 | 0.0687 ± 0.01
UCCACCUACUCGUUGCAUAGUAUUUAGUAA | 0.406 ± 0.031 | 0.00745 ± 0.0019
UCCUGGAUGAGCUUGCUUAGUAUAUAGUUA | 0.0747 ± 0.013 | 0.0101 ± 0.0035
AGGACCUACAGCUUGCAUAGAUAUUUAGUUA | 0.143 ± 0.048 | –
AAGGACCUACAGCUUGCAUAGUAUUUAGUUA | 1.29 ± 0.071 | 0.0755 ± 0.014
UCCACCUACAGCUUGCAUUGUAUUUACAAA | 0.112 ± 0.024 | –
UCCUCCUACAGCUAGCAUAGUAUUUAGUUA | 0.838 ± 0.03 | 0.016 ± 0.0034
UCCUGGAACAGCUUGGAUAGUAUUUACUUA | 0.0518 ± 0.0087 | 0.0182 ± 0.0036

Sequence | pre-steady-state target cleavage rate [1] | pre-steady-state target cleavage rate [2]
UCCUGGAUGAGCUAGCAUAGUAUUUAGUUA | 0.617 ± 0.05 | 0.0107 ± 0.0036
UGGACAUACAGCUUGCAUAGUAUUUAGUUA | 1.23 ± 0.05 | 0.0916 ± 0.014
UCCUGCUACCGCUUGCAUAGUAUUUAGUUA | 1.1 ± 0.1 | 0.0571 ± 0.011
UCCUGGAACAGCUUGCAGUAGUAUUUAGUUA | 0.00503 ± 0.0043 | –
UGGACCUACAGCUUGCAUGUAUUUAGUUA | 0.353 ± 0.055 | 0.00423 ± 0.0025
UCCUGGUACAGCUUGCUUAGUAUUUAGUUA | 0.79 ± 0.037 | 0.0523 ± 0.011
AGGACCAACAGCUUGCUUAGUAUUUAGUUA | 1.31 ± 0.066 | 0.0459 ± 0.0084
UCGACCUACAGCUUCGCAUAGUAUUUAGUUA | 1.33 ± 0.07 | 0.0168 ± 0.004
UCGGCCUACAGCUUGCAUAGUAUUUAGUUA | 1.21 ± 0.05 | 0.0767 ± 0.015
UCCUGGAUCAGCUUGCAUAGUAUUUAGUUU [g2:g22:cont:t1U] | 1.54 ± 0.089 | 0.0667 ± 0.016
UCCUGGUACAGCUUGCAAAGUAUUUAGUUA | 0.711 ± 0.046 | 0.0405 ± 0.0074
AGGACGUACAGCUUGGAUAGUAUUUAGUUA | 1.36 ± 0.067 | 0.0579 ± 0.0083
UCCUGGUACAGCUUGACAUAGUAUUUAGUUA | 0.271 ± 0.027 | –
UCCACCUACAGGUUGCAAAGUAUUUAGUUA | 1 ± 0.04 | 0.0166 ± 0.0038
UCGACCUACAGCUUGCAUAGUAUUUAGUUG [g2:g28:cont:t1G] | 0.569 ± 0.04 | 0.0703 ± 0.013
UCCUGGAACAGGUAGCAUAGUAUUUAGUUA | 0.266 ± 0.026 | 0.00407 ± 0.0017
UGGACCUACAGGUUGCAUAGUAAUUAGUUA | 0.731 ± 0.055 | 0.0177 ± 0.0042
UCCUGGAUGUGCAUUGCAUAGUAUUUAGUUA | 0.223 ± 0.023 | 0.0111 ± 0.0032
UCCUGGAUGACGCUUGCAUAGUAUUUAGUUA | 0.911 ± 0.059 | 0.0648 ± 0.0085
UCCUGGAUGUCGAACGUAUGAUUUUAGUUA | < 0.0001 | –

Sequence | pre-steady-state target cleavage rate [1] | pre-steady-state target cleavage rate [2]
UCCUCCAACAGCUUGCAAAGUAUUUAGUUA | 1.16 ± 0.043 | 0.0397 ± 0.0099
AGGAGCUACAGCUUGCAUAGUAUUAAGUUA | 0.783 ± 0.065 | 0.0457 ± 0.0092
UCGAGCUACAGCAUGCAUAGUAUUUAGUUA | 1.19 ± 0.054 | 0.0332 ± 0.0062
AGGACCUACAGCCUGCAUAGUAUUUAGUUA | 1.51 ± 0.063 | 0.0892 ± 0.017
UCCUGGUACAGCUUGCAUAGUAAAAAGUAA | 0.109 ± 0.031 | –
UCCUGGAUGUGCUUGCAUAGUAUUUUAGUUA | 0.128 ± 0.018 | 0.021 ± 0.0069
UGGAGGUACAGCUUGCAUAGUAUUUUCAAA | 0.0674 ± 0.014 | 0.00316 ± 0.0017
AGGACCUACAGCAACCAUAGUAUUUAGUUA | 0.426 ± 0.039 | –
UCCAGGAACAGCUUGCAUAGUAUUUACAAA | 0.328 ± 0.041 | 0.00665 ± 0.0019
UCCUCCUACAGCUUGCAUAGAAUUUACAAA | 0.295 ± 0.045 | –
UGGACACUACAGCUUGCAUAGUAUUUAGUUA | 1.04 ± 0.063 | 0.0643 ± 0.0081
UGGACCUACAGCUGCAUAGUAUUUAGUUA | 1.37 ± 0.11 | 0.00982 ± 0.0031
UCGACCUACAGCUUGCAUAGUAUAUUAGUUA | 1.25 ± 0.049 | 0.0248 ± 0.0063
UCCUGGUCACAGCUUGCAUAGUAUUUAGUUA | 0.818 ± 0.034 | 0.0939 ± 0.022
UCCUGGAAGAGCUUGCAUAGUAUUUUGUUA | 0.704 ± 0.076 | 0.0231 ± 0.0062
UCCUGGAUCAGCUUGCAUUGUUUUUAGUUA | 0.0337 ± 0.0067 | 0.00759 ± 0.0022
UCGACGUUCAGCUUGCAUAGUAUUUAGUUA | 1.3 ± 0.036 | 0.0748 ± 0.015
UGGACGAUCAGCUUGCAUAGUAUUUAGAAA | 0.499 ± 0.048 | 0.0141 ± 0.0042
